Bioassay records deposited in PubChem BioAssay by National Center for Advancing Translational Sciences (NCATS).
D2 ag-1: HTS Assay for Allosteric Agonists of the Human D2 Dopamine Receptor: Primary Screen for Agonists | D(2) dopamine receptor (Homo sapiens), P14416 | HEK293 T-REx D2 cells, calcium flux agonist mode | activation, % at 2 µM | 0.53% of 340,000 active;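 active = activation over 3 SD above normal in the single-dose calcium agonist read, cut at about 30% in these data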; note: 0% is about no effect
Target sequence (P14416 whole entry, looked up): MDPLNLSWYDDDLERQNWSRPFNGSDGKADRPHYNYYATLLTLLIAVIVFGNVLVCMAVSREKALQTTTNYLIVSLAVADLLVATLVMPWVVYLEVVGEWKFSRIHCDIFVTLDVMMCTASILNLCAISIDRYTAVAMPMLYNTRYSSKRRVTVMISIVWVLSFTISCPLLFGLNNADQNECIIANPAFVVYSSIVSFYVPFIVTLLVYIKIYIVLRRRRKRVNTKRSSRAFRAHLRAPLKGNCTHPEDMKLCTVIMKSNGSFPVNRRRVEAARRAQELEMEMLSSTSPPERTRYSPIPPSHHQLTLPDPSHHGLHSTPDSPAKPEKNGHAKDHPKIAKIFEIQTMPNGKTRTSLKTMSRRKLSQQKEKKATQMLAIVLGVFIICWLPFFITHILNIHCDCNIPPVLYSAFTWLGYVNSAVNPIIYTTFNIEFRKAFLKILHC
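Tetracycline-induced HEK293 T-REx cells with force-coupled D2 receptor, plated overnight at 30 C, loaded with no-wash calcium dye. After a 10 s baseline, compound was pin-added and calcium flux read kinetically for 180 s; calcium rises flagged agonists.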
D2 PAM-1: Beta-Arrestin HTS for Positive Allosteric Modulators of the Human D2 Dopamine Receptor: Potentiators. AID 624464, 2012. potentiation, % (concentration not given with the values). 0.23% of 360,000 active. DiscoveRx D2 beta-arrestin cells, luminescence, 90 min; 100% = 57 uM dopamine signal; in the data active = potentiation above about 50%; inconclusive = mostly about 30% to 49%
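PathHunter D2 cells, attached overnight at 37 deg C, received compound in DMSO plus dopamine at EC20 (50 nM final) for 90 min at 37 deg C. Beta-arrestin recruitment was read as luminescence after 1 h with detection reagent at ambient temperature.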
D2 antag: HTS Assay for Allosteric Antagonists of the Human D2 Dopamine Receptor: Primary Screen for Antagonists; 2% of 340,000 active; HEK293 TREx D2 cells, calcium flux, dopamine EC80; inhibition, % at 10 µM; D(2) dopamine receptor (Homo sapiens), P14416; in the data active = inhibition above about 30%; inactive = below that, where a call was filed; note: 0% is about no effect
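Tetracycline-induced HEK293 TREx cells expressing D2 receptor forced-coupled to calcium signalling, loaded with no-wash calcium dye. Compounds added and calcium flux read 180 s, then dopamine added at EC80 and read a further 180 s.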
D2 ag-2: Beta-Arrestin HTS for Positive Allosteric Modulators of the Human D2 Dopamine Receptor: Agonists. 0.084% of 360,000 active. activation, % (concentration not given with the values). D(2) dopamine receptor (Homo sapiens), P14416. DiscoveRx PathHunter D2 beta-arrestin, luminescence, 90 min; 100% = 57 uM dopamine signal; in the data active = activation above about 40%; inconclusive = between about 15% and that limit
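Agonist mode: compounds alone added to overnight-plated D2 PathHunter cells for 90 min at 37 C, with 57 uM final dopamine (EC100) defining full response. Beta-arrestin recruitment detected by chemiluminescent reagent, read after 1 h at ambient temperature.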
D2 PAM-2: HTS Assay for Positive Allosteric Modulators of the Human D2 Dopamine Receptor: Primary Screen for Potentiators | HEK293 T-REx D2, calcium flux, EC20 dopamine potentiation | potentiation, % at 10 µM | 0.34% of 340,000 active;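 active = potentiation over 3 SD above the plate norm, cut at about 30% in these data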; note: 0% is about no effect
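Potentiation of an EC20 dopamine calcium response is measured in a force-coupled, tetracycline-inducible Hek293 Trex D2 line. Compound-only kinetic reads over 180 s flag agonists before dopamine addition.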
D3 arrestin ag: qHTS of D3 Dopamine Receptor Agonist: D3 Dopamine Receptor B-arrestin Agonist Confirmatory Assay; shares compounds with D2 ag-1; DiscoveRx D3 beta-arrestin cells, luminescence, 90 min; Potency, µM (highest dose often 76.9 µM), for the others: at the highest dose activation, actives largely listed as activators; 4% of 2,300 active;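 note: potency is the fitted concentration of half-maximal effect; 100% = dopamine control response; nearly all actives have a fitted effect of over 70% in size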
D2 ag-3: qHTS of D3 Dopamine Receptor Agonist: D2 Dopamine Receptor B-arrestin Agonist Counterscreen; shares compounds with D2 ag-1; DiscoveRx PathHunter D2 beta-arrestin, luminescence, 90 min; response scale: percent relative to full dopamine signal; Potency, µM (doses to about 76.9 µM), without a hit: top-dose activation, usual class: activators; 5.9% of 2,300 active; note: potency is the fitted concentration of half-maximal effect; % of control where 0% means no effect; nearly all actives have a fitted effect of over 70% in size
* = called active by the depositor. The list is not random: actives were taken first. Their share in the collection is about 2.4%. Unless noted, calls come from the whole dose curve; as a rule, active = well fitted activation curve with a large enough effect; inconclusive = small, poorly fitted or top-dose-only effect; inactive = flat fitted curve, though single readings scatter.

Screening CCC(C)N(CCNC(=O)c1ccc2c(c1)NC(=O)c1ccccc1S2)C1CCCCC1 (configuration not stated) returned D2 PAM-1 -32, D2 ag-2 -6, D2 PAM-2 -28, D3 arrestin ag -11% and D2 ag-3 -3%.
Screening Cn1c(=O)cc(OCC(=O)NCCCN2CCN(c3ccccc3F)CC2)c2ccccc21 returned D2 ag-1 86*, D2 PAM-1 inconclusive, D2 antag 78*, D2 ag-2 45*, D2 PAM-2 -19, D3 arrestin ag -6% and D2 ag-3 inconclusive.
For Cc1ccc(OCCN2CCN(C(=O)CCC(=O)Nc3nnc(C)s3)CC2)cc1 the results were D2 ag-1 4, D2 PAM-1 -16, D2 antag 6, D2 ag-2 1, D2 PAM-2 12, D3 arrestin ag inconclusive and D2 ag-3 1%.
`Fc1ccc(CN2CCN(c3ncccn3)CC2)c(F)c1` gave D2 ag-1 95*, D2 PAM-1 29, D2 antag 79*, D2 ag-2 60*, D2 PAM-2 -24, D3 arrestin ag inconclusive and D2 ag-3 16µM*.
Nc1ccc(C(=O)N/N=C/c2cccc(Oc3ccccc3)c2)cc1 was read as D2 ag-1 -1, D2 PAM-1 -8, D2 antag 31*, D2 ag-2 -1, D2 PAM-2 5, D3 arrestin ag 0% and D2 ag-3 1%.
c1ccc(CCNCCOc2ccccc2)cc1 was read as D2 ag-1 56*, D2 PAM-1 -7, D2 antag 48*, D2 ag-2 14, D2 PAM-2 -25, D3 arrestin ag 0% and D2 ag-3 11%.
Screening COc1ccc(CNCC2COc3ccccc3O2)cc1 (configuration not stated) returned D2 ag-1 63*, D2 PAM-1 -26, D2 antag 140*, D2 ag-2 -6, D2 PAM-2 -34, D3 arrestin ag 15% and D2 ag-3 9%.
CNC(=S)N(CCc1c(C)[nH]c2ccc(OC)cc12)Cc1cccnc1 was read as D2 ag-1 0, D2 PAM-1 -2, D2 antag 24, D2 ag-2 0, D2 PAM-2 0, D3 arrestin ag -14% and D2 ag-3 -2%.
Screening CCc1ccc(CN(Cc2ccco2)C(=O)c2cc(-c3ccc(C)c(F)c3)on2)cc1 returned D2 ag-1 -2 and D2 PAM-2 8.
Screening CC1(C(=O)NS(=O)(=O)c2cccc(C#N)c2)CCN1C(=O)CC1CC1 (configuration not stated) returned D2 PAM-1 -5 and D2 ag-2 -4.
For COc1ccc2oc(=O)c(C(=O)N3c4ccccc4CC3C)cc2c1 (configuration not stated) the results were D2 PAM-1 6, D2 ag-2 11, D3 arrestin ag -3% and D2 ag-3 10%.
`O=C(O)CCCCCCCCc1cn(CCc2c[nH]c3ccccc23)nn1` gave D2 ag-1 93*, D2 PAM-1 -8, D2 antag -1, D2 ag-2 -2, D2 PAM-2 -20, D3 arrestin ag 3% and D2 ag-3 -2%.
Screening Cc1ccccc1C(=O)NNC(=O)c1cc(S(=O)(=O)N2CCOCC2)ccc1C returned D2 ag-1 1, D2 PAM-1 -4, D2 antag 17, D2 ag-2 -2, D2 PAM-2 -2, D3 arrestin ag -5% and D2 ag-3 -2%.
For Cc1ccccc1Nc1cc(C(=O)NCc2cccs2)c2ccccc2n1 the results were D2 ag-1 -1 and D2 PAM-2 -6.
CCOC(=O)C1CCN(Cc2ccc(N(C)C)cc2)CC1 was read as D2 ag-1 42*, D2 PAM-1 -7, D2 antag 28, D2 ag-2 2, D2 PAM-2 -19, D3 arrestin ag -27% and D2 ag-3 12%.
For O=C(COC(=O)Cc1ccsc1)Nc1ccccc1 the results were D2 ag-1 0, D2 PAM-1 -2, D2 antag 1, D2 ag-2 1 and D2 PAM-2 6.
Screening CN(C)S(=O)(=O)c1cc(NC(=O)CN2CCN(c3ccccc3)CC2)ccc1Cl returned D2 ag-1 71*, D2 PAM-1 15, D2 antag 64*, D2 ag-2 inconclusive, D2 PAM-2 -19, D3 arrestin ag 50µM* and D2 ag-3 inconclusive.
CSc1nc2ccc(NC(=O)c3ccc(=O)[nH]c3)cc2s1 was read as D2 ag-1 49*, D2 PAM-1 -6, D2 antag -4, D2 ag-2 5, D2 PAM-2 -17, D3 arrestin ag -7% and D2 ag-3 1%.
For COc1ccc(C)cc1NC(=O)C(Sc1nnc(-c2cccs2)o1)c1ccccc1 (configuration not stated) the results were D2 ag-1 -1, D2 PAM-1 -7, D2 antag 13, D2 ag-2 -2, D2 PAM-2 8, D3 arrestin ag -15% and D2 ag-3 -3%.
Screening CCCC(C)C(=O)Nc1ncc(S(=O)(=O)c2ccc([N+](=O)[O-])cc2)s1 (configuration not stated) returned D2 ag-1 23, D2 PAM-1 11, D2 antag 19, D2 ag-2 14, D2 PAM-2 10, D3 arrestin ag inconclusive and D2 ag-3 24%.
Cc1ccc(-c2cc(C(=O)N(Cc3ccc(C(C)(C)C)cc3)Cc3ccco3)no2)cc1 was read as D2 ag-1 -2 and D2 PAM-2 13.
`C=CCNCCCOc1ccc(C(C)(C)c2ccccc2)cc1` gave D2 ag-1 0, D2 PAM-1 -33, D2 antag -6, D2 ag-2 -5 and D2 PAM-2 8.
`O=C(Nc1nc2ccc(S(=O)(=O)N3CCCC3)cc2s1)c1cccc(F)c1` gave D2 ag-1 2 and D2 PAM-2 10.
